Data from PubChem BioAssay (Tox21).
Where “and” joins values, the source holds several entries; their conditions need not be identical. Identical values can stand only once. Values without a mark were called inactive. Inconclusive results are not listed. Where a call stands in place of a potency, no number is given. Calls of active or inactive are those of the source. Unless noted, calls follow the shape of the dose curve; as a rule, active = well fitted curve in the direction sought with a large enough effect in the repeat runs; inconclusive = weak or mixed curves; inactive = no such curve, though single readings can be large; an effect the other way counts as inactive or inconclusive.

Legend:
[1] = qHTS assay for small molecule agonists of the p53 signaling pathway (AID 651631; calls by dose curve; also: nearly all actives have a fitted effect of over 15% in size)
Summary of the method: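 We treat p53RE-bla HCT-116 cells with compounds for 16 h at 37 °C, add LiveBLAzer B/G FRET substrate for 2 h at room temperature, and measure fluorescence intensity.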

[2] = qHTS assay for small molecules that induce genotoxicity in human embryonic kidney cells expressing luciferase-tagged ATAD5 (AID 651632); also: nearly all actives have a fitted effect of over 15% in size
Summary of the method: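 ATAD5-luc HEK293T, 2,000 cells/well; cpd or DMSO pin-transferred; 16 hr, 37C/5% CO2; Amplite 30 min RT; luminescence.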

[3] = qHTS assay for small molecule agonists of the p53 signaling pathway - cell viability (AID 651633; calls by dose curve;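 also: p53RE-bla HCT reporter cells with a stable beta-lactamase p53 reporter; series mostly up to about 83 µM; nearly all actives have a fitted effect of over 30% in size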)
Summary of the method: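 Viability counter-read: CellTiter-Glo luminescence (30 min, room temperature) in the same p53RE-bla plates. These plates had been exposed to compounds for 16 h at 37 C.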

[4] = qHTS assay for small molecules that induce genotoxicity in human embryonic kidney cells expressing luciferase-tagged ATAD5 - cell viability (AID 651634; calls by dose curve; also: nearly all actives have a fitted effect of over 25% in size)
Summary of the method: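 Fluorescence from CellTiter-Fluor, reporting protease activity within live cells, served as the viability read-out. HEK293T cells carrying luciferase-tagged ATAD5 had been treated with compound for 15.5 hr at 37C.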

[5] = qHTS assay for small molecule disruptors of the mitochondrial membrane potential - cell viability (AID 720634; calls by dose curve;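 also: human HepG2 liver cancer cells; series mostly up to about 83 µM; nearly all actives have a fitted effect of over 20% in size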)
Summary of the method: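 Cells: HepG2, 2,000/well, attached overnight. Compound 1 hr, 37 C/5% CO2. +m-MPI dye, +CellTiter-Glo 30 min RT. Readout: luminescence (ATP).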

[6] = qHTS assay for small molecule disruptors of the mitochondrial membrane potential (AID 720635); also: potency is read from the fitted curve at half-maximal effect
Summary of the method: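 Mitochondrial membrane potential tracked with Mito-MPS dye, red aggregates (ex 540/em 590 nm) against green monomers (ex 490/em 535 nm). Compound treatment 1 hr at 37C, dye 30 min in HepG2.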

[7] = qHTS assay to test for compound auto fluorescence at 590 nm (red) in HepG2 cells (AID 720674)
Summary of the method: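 We screened compounds on adherent HepG2 cells, incubating them for an hour at 37 C in 5% CO2 before reading emission at 590 nm under 540 nm excitation; values reflect equivalence to Rose Bengal sodium fluorescence.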

[8] = qHTS assay to test for compound auto fluorescence at 535 nm (green) in HepG2 cells (AID 720675)
[9] = qHTS assay to test for compound auto fluorescence at 460 nm (blue) in HEK293 cells (AID 720678)
Summary of the method: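 HEK293, 2,000 cells/well, 10% dialyzed FBS; attach 4-5 hr 37C; pin compound or DMSO; o/n 37C/5% CO2; fluorescence 405/460 nm; triamterene-equivalent units.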

[10] = qHTS assay to test for compound auto fluorescence at 590 nm (red) in HEK293 cells (AID 720679)
Summary of the method: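 Intensity at 540nm excitation and 590nm emission is reported as Rose Bengal sodium-equivalent autofluorescence. Measurements followed overnight exposure (37C, 5% CO2) of HEK293 cells, 2,000 per well, to 23 nL compound.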

| SMILES | Potency [1] | Potency [2] | Potency [3] | Potency [4] | outcome [5] | Potency [6] | outcome [7] | outcome [8] | outcome [9] | outcome [10] | fluorescence, relative to Rose Bengal [7] | fluorescence, % of fluorescein control [8] | fluorescence, % of triamterene [9] | fluorescence, % of fluorescent control [10] |
| --- | --- | --- | --- | --- | --- | --- | --- | --- | --- | --- | --- | --- | --- | --- |
| COCCOC[C@H](CC1(C(=O)NC2CCC(C(=O)O)CC2)CCCC1)C(=O)Oc1ccc2c(c1)CCC2 (stereo partly specified) | inactive | inactive | inactive | inactive | inactive | inactive | inactive | inactive | inactive | inactive | – | – | – | – |
| CC(=O)N1C[C@H](O)C[C@H]1C(=O)O | inactive | inactive | inactive | inactive | inactive | inactive | inactive | inactive | inactive | inactive | – | – | – | – |
| CCN(C=O)CC | inactive | inactive | inactive | inactive | inactive | inactive | inactive | – | inactive | inactive | – | – | – | – |
| CC(C)(C#N)Nc1nc(Cl)nc(NC2CC2)n1 | inactive | inactive | inactive | inactive | inactive | inactive | inactive | inactive | inactive | inactive | – | – | – | – |
| CN(C)[C@@H]1C(=O)C(C(=O)NCN2CCCC2)=C(O)[C@@]2(O)C(=O)C3=C(O)c4c(O)cccc4[C@@](C)(O)C3C[C@@H]12 (stereo partly specified) | inactive | inactive | inactive | inactive | inactive | inactive | inactive | inactive | inactive | inactive | – | – | – | – |
| [O-][n+]1cccc(CO)c1 | inactive | inactive | inactive | inactive | inactive | inactive | inactive | inactive | inactive | inactive | – | – | – | – |
| CN1CC(=O)N/C1=N/C(=O)Nc1cccc(Cl)c1 | inactive | inactive | inactive | inactive | inactive | 21.1 µM (active) and 26.6 µM (active) | inactive | inactive | inactive | inactive | – | – | – | – |
| C[N+](C)(C)CCCCCCCCCC[N+](C)(C)C | inactive | inactive | inactive | inactive | inactive | – | inactive | inactive | inactive | inactive | – | – | – | – |
| CCN[C@@H]1C[C@H](N)[C@@H](OC2OC(CN)=CCC2N)[C@H](O)[C@H]1O[C@H]1OC[C@](C)(O)[C@H](NC)[C@H]1O (stereo partly specified) | inactive | inactive | inactive | inactive | inactive | inactive | inactive | inactive | inactive | inactive | – | – | – | – |
| CC(C)(C)C(=O)Oc1ccc(S(=O)(=O)Nc2ccccc2C(=O)NCC(=O)O)cc1 | inactive | inactive | inactive | inactive | inactive | inactive | inactive | inactive | inactive | inactive | – | – | – | – |
| O=C(O)CCSCCC(=O)O | inactive | inactive | inactive | inactive | inactive | inactive | inactive | inactive | inactive | inactive | – | – | – | – |
| CC(C)CCCO | inactive | inactive | inactive | inactive | inactive | – | inactive | inactive | inactive | inactive | – | – | – | – |
| CC1=CCC(O)(C(C)C)CC1 (stereo unspecified) | inactive | inactive | inactive | inactive | inactive | – | inactive | inactive | inactive | inactive | – | – | – | – |
| Cc1ccc(C(=O)c2ccc(CC(=O)O)n2C)cc1 | inactive | inactive | inactive | inactive | inactive | – | – | – | – | – | 0.352% [at 18.6 µM] | 0.0458% [at 18.6 µM] | -0.184% [at 18.6 µM] | 0.256% [at 18.6 µM] |
| CCCCCCC1CCC(=O)O1 (stereo unspecified) | inactive | inactive | inactive | inactive | – | – | inactive | inactive | inactive | inactive | – | – | – | – |
| CC1=CC(=O)[C@H]2C[C@@H]1C2(C)C | inactive | inactive | inactive | inactive | – | – | inactive | inactive | inactive | inactive | – | – | – | – |
| CC(C)(CCC(=O)O)C(=O)O | inactive | inactive | inactive | inactive | – | inactive | inactive | inactive | inactive | inactive | – | – | – | – |
| OCCCCCO | inactive | inactive | inactive | inactive | – | – | inactive | – | inactive | inactive | – | – | – | – |
| C[N+]1(C)[C@@H]2CC(OC(=O)[C@H](CO)c3ccccc3)C[C@H]1[C@@H]1O[C@@H]12 (stereo partly specified) | inactive | inactive | inactive | inactive | – | – | inactive | – | inactive | inactive | – | – | – | – |
| CO[C@@]1(NC(=O)CSC[C@@H](N)C(=O)O)C(=O)N2C(C(=O)O)=C(CSc3nnnn3C)CS[C@@H]21 | inactive | inactive | inactive | inactive | – | inactive | inactive | inactive | inactive | inactive | – | – | – | – |
| c1coc(CNc2ncnc3nc[nH]c23)c1 | inactive | inactive | inactive | inactive | inactive | – | inactive | inactive | inactive | inactive | – | – | – | – |
| O=C(O)CNC(=O)c1ccc(CO)o1 | inactive | inactive | inactive | inactive | inactive | – | inactive | inactive | inactive | inactive | – | – | – | – |
| CC1=NN(c2cc(S(=O)(=O)O)ccc2Cl)C(=O)C1N=Nc1ccccc1 (stereo unspecified) | inactive | inactive | inactive | – | inactive | – | inactive | inactive | inactive | inactive | – | – | – | – |
| CC(C)CC(C)(N)C#N (stereo unspecified) | inactive | inactive | inactive | inactive | inactive | – | inactive | inactive | inactive | inactive | – | – | – | – |
| CCOC(=O)CCC(=O)OCC | inactive | inactive | inactive | inactive | – | – | inactive | inactive | inactive | inactive | – | – | – | – |
